The values below come from PubChem BioAssay (NCATS).

Results filed as inconclusive are left out. Where a call stands in place of a potency, no number is given. Activity calls are given as the source filed them. Calls follow the shape of the dose curve; as a rule, active = well fitted cell-killing curve with a large enough effect; inconclusive = small, poorly fitted or top-dose-only effect; inactive = flat fitted curve, though single readings scatter.
Potency is read from the fitted curve at half-maximal effect.

The assay can be described thus: qHTS of pediatric cancer cell lines to identify multiple opportunities for drug repurposing: Primary screen for Rh18 cells (AID 1347102). Also: nearly all actives have a fitted effect of over 65% in size. As to conditions: Rh18 rhabdomyosarcoma viability, CellTiter-Glo luminescence, 48 h; series mostly up to 46 µM. From the text:
Drug repurposing or repositioning has been offered as a strategy for drug development in oncology programs. This approach has special potential for childhood cancers and other rare or orphan diseases, where the expected return on new drug development has been a disincentive to pharmaceuticals.
In this project we exploit the poly-pharmacology of drugs to discover new indications via phenotypic screening of a panel of 19 well-characterized cell lines derived from solid tumors seen in children and adolescents. The goal is to identify approved drugs with previously unrecognized anticancer properties that has the potential to reveal new mechanisms and biological processes involved in carcinogenesis or drug resistance. We employed a titration-based paradigm (quantitative high-throughput screening or qHTS), where all compounds were tested at multiple concentrations for their effect on cell viability. Concentration-response curves (CRCs) were derived directly from the primary screen, and both potency and efficacy values were used to identify compounds with robust bioactivity profiles. We screened the NIH Chemical Genomics Center (NCGC) Pharmaceutical Collection (NPC) and Mechanism Interrogation Plate (MIPE) small molecule collections of approved and investigational compounds against these cell lines; and measured metabolically active cells after 48 hours of compound treatment as a proxy for cell viability.
Assay Submitter: Nathalia J. Martinez, National Center for Advancing Translational Sciences, National Institutes of Health, Rockville, MD, USA; email: natalia.martinez@nih.gov
[1] Shen, M et al. Quantitative high-throughput phenotypic screening of pediatric cancer cell lines identifies multiple opportunities for drug repurposing. Oncotarget 2017 Dec 19;9(4):4758-4772. PMID 29435139.
The cells were obtained from University of North Carolina (UNC), Pediatric Preclinical Testing Program (PPT), and Coriell Institute (CI).
qHTS cell viability assay:
Cells were assayed in growth media at a density of 500-1,000 cells/well. Five microliters of cells were dispensed into 1,536-well, white, solid-bottom, TC-treated plates (Greiner Bio One) using a multidrop dispenser and incubated at 37 degrees C, 5% CO2, under a humidified atmosphere for 5 hours. Twenty-three nanoliters of compounds and controls (neutral control DMSO or positive control bortezomib at final concentration of 2.3 µM) were subsequently transferred by Kalypsys pintool. For primary screens, the MIPE collection was tested at 11-point dilutions (final concentrations range from 0.78 nM to 46 µM) and the NPC collection at 8-point dilutions (final concentrations range from 0.59 nM to 46 µM). Compounds tested in follow-up screens were assayed at 11-point dilutions. Cells were incubated for 48 hours, followed by addition of 3 µL of CellTiter-Glo (Promega). After a 15 min incubation at room temperature, samples were analyzed for luminescence intensity using a ViewLux High-throughput CCD imager equipped with clear filters.
A general note: qHTS replaces the single test concentration by a dilution series.
On to `COCCOC(=O)C1=C(C)NC(C)=C(C(=O)OC/C=C/c2ccccc2)C1c1cccc([N+](=O)[O-])c1` (stereo not given), for which the Potency entry is “inactive”.

Take `CC[C@H]1CN2CCc3cc(OC)c(OC)cc3[C@@H]2C[C@@H]1C[C@H]1NCCc2cc(OC)c(OC)cc21`: the Potency is 2.11 µM (active).

Turning to `NS(=O)(=O)c1cc2c(cc1Cl)NC(CSCc1ccccc1)=NS2(=O)=O`, the Potency entry was “inactive”.

Consider `O=C1NS(=O)(=O)c2ccccc21`, for which the Potency entry was “inactive”.

For `CC1=C(/C=C/C(C)=C/C=C/C(C)=C/C(=O)O)C(C)(C)CCC1`, the Potency result was “inactive”.

For `CCCCN(CCCC)CC(O)c1cc(Cl)cc2c1-c1ccc(Cl)cc1/C2=C/c1ccc(Cl)cc1` (stereo not given), the Potency is 21.1 µM (active).

Regarding `CC(=O)Oc1ccc(C2(c3ccc(OC(C)=O)cc3)C(=O)Nc3ccccc32)cc1`, the Potency result is “inactive”.

Take `COc1ccccc1O`: the Potency result is “inactive”.

As for `NC(=O)NC(=O)Cc1ccccc1`, the Potency result is “inactive”.

As to `CC(=O)NC(Cc1ccccc1)C(=O)O` (stereo not given), the Potency entry was “inactive”.

Consider `CCCCCCCCCCCCCCCC(=O)NCCO`, for which the Potency result is “inactive”.

Turning to `CCCOC(=O)c1ccccc1`, the Potency entry is “inactive”.

On to `NC(=O)c1ncn([C@@H]2O[C@H](CO)[C@@H](O)[C@H]2O)c1N`, for which the Potency entry is “inactive”.

Consider `O=C1O[C@H](CO)[C@@H](O)[C@H](O)[C@H]1O`, for which the Potency result is “inactive”.

Take `CN(C)CC[C@@H](c1ccc(Cl)cc1)c1ccccn1`: the Potency result is “inactive”.

With `O=C1OC(OC(=O)c2cccnc2Nc2cccc(C(F)(F)F)c2)c2ccccc21` (stereo not given), the Potency entry is “inactive”.

Consider `O=C(O)c1ccccn1`, for which the Potency entry was “inactive”.

With `CC12CCC(CC1)C(C)(C)O2`, the Potency entry was “inactive”.

Turning to `CS(=O)(=O)c1ccc([C@@H](O)[C@@H](CF)NC(=O)C(Cl)Cl)cc1`, the Potency entry is “inactive”.

For the molecule `COc1ccc2cc1Oc1cc3c(cc1OC)CC[N+](C)(C)[C@H]3Cc1ccc(cc1)Oc1c(OC)c(OC)cc3c1[C@@H](C2)[N+](C)(C)CC3`, the Potency result is “inactive”.

Consider `NS(=O)(=O)c1cc2c(cc1C(F)(F)F)NC(Cc1ccccc1)NS2(=O)=O` (stereo not given), for which the Potency result is “inactive”.

Turning to `Nc1ccc(S(=O)(=O)NC(=O)c2ccccc2)cc1`, the Potency entry was “inactive”.

As to `Cc1cccc(C)c1NC(=O)CN(CC(=O)O)CC(=O)O`, the Potency result is “inactive”.

`O=C(CCCN1CCN(c2ccccn2)CC1)c1ccc(F)cc1`: the Potency entry is “inactive”.

In the case of `CC(C(O)c1ccc(O)cc1)N1CCC(Cc2ccccc2)CC1` (stereo not given), the Potency result was “inactive”.

`CC(O)CN(CCN(CC(C)O)CC(C)O)CC(C)O` (stereo not given): the Potency result was “inactive”.

For `NC1[C@H]2CN(c3nc4c(cc3F)c(=O)c(C(=O)O)cn4-c3ccc(F)cc3F)C[C@@H]12` (stereo not given in full), the Potency entry is “inactive”.

`CNC(=O)Oc1ccc2c(c1)[C@]1(C)CCN(C)[C@@H]1N2C`: the Potency result is “inactive”.

`O=C1Nc2ccc(Cl)cc2[C@@](C#CC2CC2)(C(F)(F)F)O1`: the Potency entry is “inactive”.

Turning to `C=CCn1c(=O)n([C@@H]2O[C@H](CO)[C@@H](O)[C@H]2O)c2nc(N)[nH]c(=O)c21`, the Potency entry was “inactive”.

Take `CCCCN(CCCC)CCCOC(=O)c1ccc(N)cc1`: the Potency result was “inactive”.

Consider `CCCCC/C(C=O)=C\c1ccccc1`, for which the Potency result was “inactive”.

As for `NC(=O)c1ncn([C@@H]2O[C@H](CO)[C@@H](O)[C@H]2O)n1`, the Potency entry is “inactive”.

For `CCOc1ccc2ccccc2c1C(=O)N[C@@H]1C(=O)N2[C@@H]1SC(C)(C)[C@@H]2C(=O)O`, the Potency result is “inactive”.

As for `c1ccc(CN(CC2=NCCN2)c2ccccc2)cc1`, the Potency entry is “inactive”.

For the molecule `Nc1ccc(S(=O)(=O)Nc2ccccc2)cc1`, the Potency entry is “inactive”.

In the case of `CCCCc1ncc(/C=C(\Cc2cccs2)C(=O)O)n1Cc1ccc(C(=O)O)cc1`, the Potency result was “inactive”.

`CN1[C@@H]2CC[C@H]1CC(OC(=O)C(O)c1ccccc1)C2` (stereo not given in full): the Potency result is “inactive”.

For the molecule `OCC(CO)N[C@H]1C[C@](O)(CO)[C@@H](O)[C@H](O)[C@H]1O`, the Potency result was “inactive”.

For `Cn1c(=O)c2c(ncn2CC2OCCO2)n(C)c1=O`, the Potency result is “inactive”.
